# CHX counter – Cycloheximide Counterscreen for Small Molecule Inhibitors of Shiga Toxin. max response, %. cell reporter, cycloheximide protein synthesis inhibition counterscreen. actives 12% (n = 300,000). AID 2314, 2010; in the data active means max response mostly above about 13%, no sharp cut-off; inactive means mostly below about 14%; further: read at 38.3 µM for the half of the compounds with a filed dose; 0% is about no effect
# Pf growth 48h – Primary qHTS for delayed death inhibitors of the malarial parasite plastid, 48 hour incubation; P. falciparum luciferase growth in erythrocytes, 48 h; Potency, µM (highest dose often 28.7 µM), inactives show top-dose activity change, negative = inhibition, actives largely listed as inhibitors; actives 5.9% (n = 310,000); AID 504832, 2011; further: potency means the concentration at half of the fitted maximal effect; on the % scale 0 is the no-effect control and ±100 the full control effect
#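 Firefly luciferase activity from engineered P. falciparum reports growth; inhibitors lower the luminescent signal. Cultures contained 2% hematocrit erythrocytes at 0.1% final parasitemia.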
# Shiga toxin inh – A qHTS for Small Molecule Inhibitors of Shiga Toxin; inhibition, % at 38.7 µM; actives 9.2% (n = 290,000); Vero cells, Shiga toxin protein synthesis inhibition reporter; in the data active means inhibition mostly above about 28%, no sharp cut-off; inactive means mostly below about 43%; further: 0% is about no effect
# Pf growth 96h – Primary qHTS for delayed death inhibitors of the malarial parasite plastid, 96 hour incubation; Potency, µM (top dose mostly 28.7 µM), for the others: at the top dose activity change, negative = inhibition, hits mostly inhibitors; actives 6.9% (n = 320,000); P. falciparum luciferase reporter growth, 96 h; further: potency means the concentration at half of the fitted maximal effect; on the % scale 0 is the no-effect control and ±100 the full control effect
#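 Readout is luminescence from an integrated firefly luciferase in P. falciparum. Red cells, 2% hematocrit and 0.05% parasitemia final, were cultured with compound through two parasite generations (96 hours) at 37 C, 5% CO2.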
# AMA1 RON2 block – qHTS for Inhibitors of AMA1-RON; Towards Development of Antimalarial Drug Lead: Primary Screen; Potency, µM (top dose mostly 58.2 µM), for the others: top-dose activity change, negative = inhibition, most hits filed as inhibitors; AlphaScreen AMA1-biotinylated RON2 peptide binding; AID 720542, 2013; Plasmodium falciparum AMA1 (3D7) - RON2 peptide interaction; actives 0.2% (n = 360,000);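 further: potency means the concentration at half of the fitted maximal effect; 0% = vehicle wells and -100% = peptide control; nearly all actives have a fitted effect of over 45% in size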
#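 AMA1 (3D7) with his tag at 25 nM final met compounds first, then biotinylated RON2 peptide at 25 nM; detection used donor plus acceptor beads, 10 µg/mL apiece, read by AlphaScreen after 30 min at room temperature.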
# HCV inh – qHTS Assay for Inhibitors of Hepatitis C Virus (HCV); Huh7.5.1 HCVcc-Cre infection, luciferase reporter, 44 h; Potency, µM (doses to about 41.8 µM), for the others: at the top dose activity change, negative = inhibition, most hits filed as inhibitors; actives 3.4% (n = 340,000); AID 651820, 2012; further: potency means the concentration at half of the fitted maximal effect; on the % scale 0 is the no-effect control and ±100 the full control effect
#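 1,000 cells/well; 4 h culture; + compound; + HCVcc-Cre (~0.5 moi); 44 h; luciferase substrate, RT 15 min; read 15 sec.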
# * hit, by the source's call; i = inactive; u = inconclusive; x = not tested or not shown; [ ] = another dose, or the depositor's remark. Rows were chosen to be rich in hits. Some 21% of all compounds tested hit in one or more screens of this group. Unless noted, the call rests on the fitted dose curve; in most records, active means well fitted curve in the direction sought with a large enough effect; inconclusive means small, poorly fitted or top-dose-only effect, or another doubt; inactive means no such curve, though single readings can be large; an effect the other way counts as inactive or inconclusive.
SMILES,CHX counter,Pf growth 48h,Shiga toxin inh,Pf growth 96h,AMA1 RON2 block,HCV inh
C(=N\Nc1nc(-c2ccccc2)cs1)/c1cccs1,68*,-79%,105*,u,72%,10µM*
Cc1ccc(C(=O)NC(=S)Nc2cccc(-c3nc4ccccc4s3)c2)cc1,27*,102%,60*,-10%,2%,u
CCn1cc(/C=N/NC(=O)c2ccc3c(c2)OCO3)cn1,35*,-32%,24,57%,27%,-1%
C/C(=N/OCc1ccc(Br)cc1)c1ccccn1,26*,i,60*,441%,8%,-3%
O=C(CCN1C(=O)C2C3C=CC(C4CC34)C2C1=O)Nc1ccc(Cl)cc1O (configuration not stated),-3,u,-6,-3%,-9%,u
O=C(c1cc(-c2ccc(F)cc2)on1)N1CCCC1,50*,90%,66*,x,3%,12%
COc1cccc2cc(C(=O)CS(=O)(=O)c3ccc(C(C)(C)C)cc3)c(=O)oc12,-1,21%,-13,u,-6%,-2%
CC[C@]12c3[nH]c4ccccc4c3CCN1C(=O)C(CC(=O)NCC13CC4CC(CC(C4)C1)C3)C[C@@H]2C(=O)N1CCN(C(=O)c2ccco2)CC1 (some centres not stated),x,x,x,x,-19%,11µM*
CCc1nnc(NC(=O)CSc2nnc(-c3ccc(S(=O)(=O)N4CCCC4)cc3)n2CC)s1,24*,u,9,u,9%,11%
CSc1ncccc1C(=O)Nc1cccc(S(=O)(=O)N2CCCCC2)c1,x,12µM*,x,10µM*,-7%,u
COc1cccc(CNS(=O)(=O)c2ccc3c(c2)N(C)CCO3)c1,5,0%,6,0%,-7%,-19%
CN(C)S(=O)(=O)c1ccc(Cl)c(NC(=O)CSc2nc3c(cc2C#N)C(=O)CC(C)(C)C3)c1,-1,u,-2,u,5%,-6%
CCS(=O)(=O)N1CCN=C1SCc1cccnc1,-2,u,-15,25%,-5%,34%
O=C(NCCCN1CCCC1=O)Nc1ccccc1Cl,7,13%,20,13%,1%,6%
CN(C)S(=O)(=O)c1cccc(NC(=O)c2cc([N+](=O)[O-])ccc2N2CCCCC2)c1,x,13µM*,x,u,0%,u
S=c1[nH]c2ccccc2n2cccc12,1,u,-13,u,24%,u
CNC[C@H]1OCc2ccccc2-c2ccccc2C(=O)N([C@@H](C)CO)C[C@H]1C,x,x,x,x,-1%,x
O=C(NCCSc1ccccc1)c1cncc(Br)c1,33*,x,11,63%,5%,8%
CC(C)CCOc1ccc(C(=O)NCC(c2ccco2)N(C)C)cc1 (configuration not stated),13,3%,29,10%,6%,-14%
CC12CC3CC(C)(C1)CC(C(=O)N1CCN(C(=O)c4ccco4)CC1)(C3)C2,-6,17%,-5,-19%,6%,5%
CCOC(=O)c1c(NC(=O)CN2CCCCC2)sc(CN(C)C)c1-c1ccccc1,3,1%,17,8%,50%,22µM*
O=[N+]([O-])c1cnc(Sc2ccncn2)s1,1,31%,17,0%,33%,7.1µM*
Cc1cc(NC(=O)CCCN2C(=O)c3cccnc3C2=O)no1,-3,22%,-6,12µM*,-1%,10%
OCCN1CCN(Cc2cc(Cl)c3cccnc3c2O)CC1,-3,x,-12,u,-95%,u
CCCCOCCOCCOCc1cc2c(cc1CCC)OCO2,x,-7%,x,-4%,x,x
SMILES,CHX counter,Pf growth 48h,Shiga toxin inh,Pf growth 96h,AMA1 RON2 block,HCV inh
COC(=O)N/N=C\c1cc(Br)ccc1OCc1ccccc1,20,17%,-3,51%,16%,10µM*
CC(=O)c1ccc(OCCCC(=O)N2CCN(S(=O)(=O)c3ccc(C(C)C)cc3)CC2)cc1,x,9.3µM*,x,5.2µM*,-14%,10µM*
O=C(NNC(=O)C1CC2CCC1C2)c1sc2ccccc2c1Cl (configuration not stated),54*,85%,85*,47%,56%,-15%
Cn1c(-c2ccc3c(c2)OCO3)cnc1NC(=O)CCC(=O)NCCc1ccccc1,18*,19%,65*,x,53%,-5%
Cc1cc(OC(=O)c2ccccc2C(F)(F)F)c([N+](=O)[O-])c(=O)[nH]1,-3,22%,-4,30%,0%,14%
COc1cccc([C@@H]2Oc3ccc(OC)cc3C(=O)[C@H]2O)c1,40*,-22%,42*,3.7µM*,21%,u
COc1ccc(-c2cn[nH]c2-c2ccc(OCC(=O)NN)cc2O)cc1OC,-4,u,-4,u,62%,13%
COc1cc(OC)c(/C=N/NC(=O)Cn2nc([N+](=O)[O-])cc2C)c(OC)c1,-2,8%,-3,10%,16%,-1%
O=P(O)(O)CCP(=O)(c1ccccc1)c1ccccc1,-5,-12%,-8,1.7µM*,2%,18%
N#Cc1cnn(-c2cccc(Cl)c2)c1-n1cccc1,1,12%,-1,5%,-5%,4%
CCOC(=O)N1CCN(C(=O)CSCC(=O)Nc2nc(-c3ccc(Cl)s3)cs2)CC1,14*,u,-15,u,-4%,11µM*
CCOc1ccc2c(c1)nc(SCC(=O)c1ccc(Br)s1)n2C,2,u,-5,u,-3%,u
Cc1cc(C)c(S(=O)(=O)N2CCOC2CNC(=O)C(=O)NCCCN2CCOCC2)c(C)c1 (configuration not stated),35*,20%,80*,u,8%,8%
Cc1cc(/C=C2\SC(=S)NC2=O)c(C)n1-c1cccc(O)c1,41*,182%,64*,266%,61%,3%
O=C(O)c1c2c(nc3ccccc13)/C(=C/c1ccc(O)cc1)CC2,-5,269%,-18,188%,-23%,18%
CCCCC1(CO)C(=O)N(c2ccccc2)N(c2ccccc2)C1=O,0,2%,12,0%,-22%,22%
CC(C)Oc1ccc(S(=O)(=O)N2CCOCC2)cc1NC(=O)C1=NN(c2ccccc2)C(=O)CC1,x,3.7µM*,x,1.7µM*,-17%,u
COc1ccc(NC(=S)c2ccccc2)cc1,53*,116%,71*,67%,-3%,2%
CC(=O)Nc1cccc(N=NN2CCOCC2)c1,-2,2%,-3,u,14%,0%
Cc1cccc(NC(=O)CN2CCN(C(=O)CN3C(=O)NC4(CC(C)CC(C)(C)C4)C3=O)CC2)c1C (configuration not stated),x,x,x,x,4%,u
c1ccc(-c2nnc(-c3ccncc3)o2)cc1,40*,x,79,61%,12%,2%
Cc1ccc(-c2nc3cc(Br)cnc3nc2-c2ccc(C)cc2)cc1,-1,u,4,15µM*,-13%,13µM*
COC(=O)c1ccccc1NC(=O)c1cc(C)no1,-5,u,-5,5%,15%,-10%
Cc1nc(C)c(-c2csc(Nc3ccc(O)c(C(=O)O)c3)n2)s1,-1,-6%,9,u,-6%,14%

# High-throughput results deposited in PubChem BioAssay by National Center for Advancing Translational Sciences (NCATS).
